Experimental data published in PubChem BioAssay (EPA / NIEHS).
Calls of active or inactive are those of the source. The calls were made as follows: active = hit-call score of the fitted dose curve at least 0.9, where 1 is the maximum; inactive = score below 0.9.

How the values were obtained:
[1] = BSK_CASM3C_SRB: Viability Assessment in the BioMAP Diversity Plus: CASM3C Assay (AID 2283050); conditions: primary human coronary artery smooth muscle cells;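 also: cells exposed to compound for 24 h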
[2] = read-out: Thrombomodulin, THBD (gene 7056); assay: BSK_CASM3C_Thrombomodulin: BioMAP Diversity Plus: CASM3C Assay for Thrombomodulin Biomarker Activity (AID 2283051); conditions: primary human coronary artery smooth muscle cells; actives raise or lower the signal;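 also: thrombomodulin protein level measured by ELISA 24 h after dosing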
[3] = read-out: Tissue Factor, F3 (gene 2152); assay: BSK_CASM3C_TissueFactor: BioMAP Diversity Plus: CASM3C Assay for Tissue Factor Biomarker Activity (AID 2283052); conditions: primary human coronary artery smooth muscle cells; actives raise or lower the signal;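 also: cell surface tissue factor protein level read by ELISA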
[4] = read-out: Interferon-gamma inducible Protein 10 (IP10), CXCL10 (gene 3627); assay: BSK_hDFCGF_IP10: BioMAP Diversity Plus: hDFCGF Assay for Interferon-gamma inducible Protein 10 (IP10) Biomarker Activity (AID 2283053); conditions: primary human foreskin fibroblasts; actives raise or lower the signal
Method in brief: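 ELISA read-out of IP-10 (CXCL10) from primary human skin fibroblasts, 24 h after compound addition. Gain or loss of signal versus DMSO baseline, bidirectional curve fitting.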

[5] = read-out: Urokinase-type plasminogen activator receptor (uPAR), PLAUR (gene 5329); assay: BSK_CASM3C_uPAR: BioMAP Diversity Plus: CASM3C Assay for Urokinase-type plasminogen activator receptor (uPAR) Biomarker Activity (AID 2283054); conditions: primary human coronary artery smooth muscle cells; actives raise or lower the signal;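 also: cell-surface uPAR protein level quantified by ELISA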
[6] = read-out: Vascular cell adhesion molecule 1 (VCAM1), VCAM1 (gene 7412); assay: BSK_CASM3C_VCAM1: BioMAP Diversity Plus: CASM3C Assay for Vascular cell adhesion molecule 1 (VCAM1) Biomarker Activity (AID 2283055); conditions: primary human coronary artery smooth muscle cells; actives raise or lower the signal;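 also: VCAM-1 protein level quantified by ELISA on the cells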
[7] = read-out: Epidermal growth factor receptor (EGFR), EGFR (gene 1956); assay: BSK_hDFCGF_EGFR: BioMAP Diversity Plus: hDFCGF Assay for Epidermal growth factor receptor (EGFR) Biomarker Activity (AID 2283057); conditions: primary human foreskin fibroblasts; actives raise or lower the signal
Method in brief: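 ELISA readout of EGFR on human dermal fibroblasts (primary foreskin cells), 24 h post-dosing; bidirectional curve fit vs DMSO baseline, gain or loss of signal scored.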

[8] = BSK_hDFCGF_Proliferation: Cell Proliferation Assessment in the BioMAP Diversity Plus: hDFCGF Assay (AID 2283059); conditions: primary human foreskin fibroblasts;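 also: curves fitted for both rise and fall of signal versus DMSO baseline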
Method in brief: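 Total protein read at 560 nm after 0.1% SRB staining of TCA-fixed human skin fibroblasts, […]. Activity is fitted in both directions relative to DMSO as baseline.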

[9] = read-out: Macrophage colony-stimulating factor (MCSF), CSF1 (gene 1435); assay: BSK_hDFCGF_MCSF: BioMAP Diversity Plus: hDFCGF Assay for Macrophage colony-stimulating factor (MCSF) Biomarker Activity (AID 2283060); conditions: primary human foreskin fibroblasts; actives raise or lower the signal
Method in brief: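 M-CSF levels read by ELISA at 24 h post-dosing in human skin fibroblasts. Parallel cultures stained with SRB assessed cytotoxicity at the same time point; response fitted in both directions against the DMSO baseline.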

[10] = BSK_hDFCGF_SRB: Viability Assessment in the BioMAP Diversity Plus: hDFCGF Assay (AID 2283061); conditions: primary human foreskin fibroblasts;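 also: cells exposed to compound for 24 h before the read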
Method in brief: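 Viability was read as total protein: after 10% TCA fixation, wells were stained with 0.1% sulforhodamine B and read at 560 nm. Primary human foreskin fibroblasts were dosed for 24 h, with bidirectional fitting versus DMSO.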

[11] = read-out: TIMP metallopeptidase inhibitor 1 (TIMP1), TIMP1 (gene 7076); assay: BSK_hDFCGF_TIMP1: BioMAP Diversity Plus: hDFCGF Assay for TIMP metallopeptidase inhibitor 1 (TIMP1) Biomarker Activity (AID 2283062); conditions: primary human foreskin fibroblasts; actives raise or lower the signal
Method in brief: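 TIMP-1 measured by ELISA 24 h after chemical dosing of primary human skin fibroblasts, with gain or loss fitted relative to DMSO. Parallel SRB staining (560 nm) monitored overt cytotoxicity.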

[12] = read-out: Monokine induced gamma interferon (MIG), CXCL9 (gene 4283); assay: BSK_hDFCGF_MIG: BioMAP Diversity Plus: hDFCGF Assay for Monokine induced gamma interferon (MIG) Biomarker Activity (AID 2283063); conditions: primary human foreskin fibroblasts; actives raise or lower the signal
Method in brief: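 Human primary foreskin fibroblasts in the hDFCGF system, exposed to test chemical for 24 h; MIG measured by ELISA. Bidirectional curve fitting against DMSO negative control as activity baseline.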

[13] = read-out: Matrix Metallopeptidase 1 (MMP1), MMP1 (gene 4312); assay: BSK_hDFCGF_MMP1: BioMAP Diversity Plus: hDFCGF Assay for Matrix Metallopeptidase 1 (MMP1) Biomarker Activity (AID 2283064); conditions: primary human foreskin fibroblasts; actives raise or lower the signal
Method in brief: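 MMP1 levels quantified by ELISA 24 h after dosing human dermal fibroblast cultures, with parallel SRB total-protein staining for overt cytotoxicity. Data fitted in both directions against DMSO baseline.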

[14] = read-out: Vascular cell adhesion molecule 1 (VCAM1), VCAM1 (gene 7412); assay: BSK_hDFCGF_VCAM1: BioMAP Diversity Plus: hDFCGF Assay for Vascular cell adhesion molecule 1 (VCAM1) Biomarker Activity (AID 2283065); conditions: primary human foreskin fibroblasts; actives raise or lower the signal
Method in brief: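 ELISA readout of VCAM-1 on human dermal fibroblast primary cultures, 24 h after chemical exposure. Gain or loss of signal fitted in both directions against DMSO baseline.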

[15] = read-out: Plasminogen activator inhibitor-1 (PAI1), SERPINE1 (gene 5054); assay: BSK_hDFCGF_PAI1: BioMAP Diversity Plus: hDFCGF Assay for Plasminogen activator inhibitor-1 (PAI1) Biomarker Activity (AID 2283066); conditions: primary human foreskin fibroblasts; actives raise or lower the signal
Method in brief: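 ELISA readout of PAI-1 from primary human skin fibroblast cultures, 24 h after compound addition. Gain or loss of signal was fitted bidirectionally against DMSO baseline.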

[16] = read-out: Intercellular Adhesion Molecule 1 (ICAM1), ICAM1 (gene 3383); assay: BSK_KF3CT_ICAM1: BioMAP Diversity Plus: KF3CT Assay for Intercellular Adhesion Molecule 1 (ICAM1) Biomarker Activity (AID 2283067); conditions: primary human keratinocytes with fibroblasts; actives raise or lower the signal
Method in brief: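 Cell-surface ICAM-1 was measured by ELISA 24 h after dosing primary human skin keratinocytes co-cultured with fibroblasts. Parallel SRB staining tracked overt cytotoxicity. Gain or loss of signal was fitted relative to DMSO.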

[17] = read-out: Interferon-gamma inducible Protein 10 (IP10), CXCL10 (gene 3627); assay: BSK_KF3CT_IP10: BioMAP Diversity Plus: KF3CT Assay for Interferon-gamma inducible Protein 10 (IP10) Biomarker Activity (AID 2283068); conditions: primary human keratinocytes with fibroblasts; actives raise or lower the signal
Method in brief: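 Human keratinocyte plus foreskin fibroblast primary co-culture exposed to test chemical for 24 h; IP-10 measured by ELISA. Concentration-response fitted bidirectionally against DMSO control as baseline.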

[18] = BSK_KF3CT_SRB: Viability Assessment in the BioMAP Diversity Plus: KF3CT Assay (AID 2283069); conditions: primary human keratinocytes with fibroblasts;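 also: total protein by sulforhodamine B staining as a cytotoxicity measure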
Method in brief: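 Cytotoxicity was gauged by SRB staining (0.1% SRB, 10% TCA fixation, 560 nm) of parallel cultures at 24 h. The cells were primary human skin keratinocytes co-cultured with fibroblasts, and activity was fitted in both directions against DMSO.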

Measured: AC50

c1ccc2sc(SSN3CCOCC3)nc2c1
active: [1] 20 µM | [3] 10.6 µM | [5] 6.71 µM | [6] 4.44 µM | [7] 7.7 µM | [8] 1.41 µM | [9] 9.39 µM | [10] 7.52 µM | [11] 10.7 µM | [15] 4.82 µM | [16] 10.7 µM | [17] 23.8 µM | [18] 10.3 µM
inactive: [2] | [4] | [12] | [13] | [14]

CCCCCCCO
not listed: [11]
inactive: all other assays above

CCOC(=O)/C=C\C(=O)OCC
not listed: [11]
inactive: all other assays above

CCc1cccc(C)c1N(C(=O)CS(=O)(=O)O)C(C)COC (stereo not drawn)
not listed: [11]
inactive: all other assays above

O=C1CCCCCCCCCCCN1
not listed: [11]
inactive: all other assays above

CCCCCCCCCCCC(C)=O
active: [1] 20 µM | [3] 0.82 µM | [5] 20 µM | [8] 24.6 µM
not listed: [11]
inactive: all other assays above
